# In the supplement of paper PMC6555819:
# Legend:
# Experiment in all cases: PBM binding z-score (relative to random genomic background probes); higher = stronger binding; sequences stand for … in GC…GCGATTGACAGCGTAGAATGAAGG
# [1] = test system: FXR:RXRa (NR concentration 270 nM, RXRa partner concentration 90 nM)
# Procedure, shortened: (§1)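 Scanned fluorescence from custom Agilent 4×180K protein-binding microarrays was regression-normalized. Binding z-scores use random background probes as reference. Ligand-free nuclear receptor dimers were incubated on the arrays for 1 h and detected with antibodies against each partner (one per run).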
# [2] = test system: LXRa:RXRa (NR concentration 270 nM, RXRa partner concentration 90 nM)
# Procedure, shortened: as §1
# [3] = test system: LXRa homodimer (NR concentration 270 nM)
# Procedure, shortened: as §1
# [4] = test system: LXRb:RXRa (NR concentration 270 nM, RXRa partner concentration 90 nM)
# Procedure, shortened: as §1
# [5] = test system: LXRb homodimer (NR concentration 270 nM)
# Procedure, shortened: as §1
# [6] = test system: PPARa:RXRa (NR concentration 270 nM, RXRa partner concentration 90 nM)
# Procedure, shortened: as §1
# [7] = test system: PPARg:RXRa (NR concentration 180 nM, RXRa partner concentration 90 nM)
# Procedure, shortened: as §1
# [8] = test system: PPARg:RXRa 270nM:90nM, anti-RXR (NR concentration 270 nM, RXRa partner concentration 90 nM)
# Procedure, shortened: as §1
# [9] = test system: PPARg:RXRa 30nM:10nM, anti-RXR (NR concentration 30 nM, RXRa partner concentration 10 nM)
# Procedure, shortened: as §1
# [10] = test system: PPARg:RXRa 90nM:30nM, anti-RXR (NR concentration 90 nM, RXRa partner concentration 30 nM)
# Procedure, shortened: as §1
Sequence,PBM binding z-score [1],PBM binding z-score [2],PBM binding z-score [3],PBM binding z-score [4],PBM binding z-score [5],PBM binding z-score [6],PBM binding z-score [7],PBM binding z-score [8],PBM binding z-score [9],PBM binding z-score [10]
TCGAGTGGGTTAGTCGGGGCATTCAGCCAACATA,0.26,0.197,0.0739,0.985,-0.295,0.659,-0.439,0.869,0.979,0.719
ATCTCTAGTTAACAAGTTCAGTGAAAGAGAGGAC,0.682,1.12,0.782,0.883,1.22,0.724,0.29,0.54,0.48,0.596
CCTCCTAGGTCAATGGTCAGCTAAAGCAGCTCGC,3.28,2.46,0.212,2.07,0.406,3.53,3.92,5.19,2.32,4.99
TGTCAAAGTTCAAAGATAACGTAAGTATCCACAC,6.56,6.17,4.28,4.11,2.1,5.01,7.86,6.97,4.95,6.88
CATACAGGGTCAGCAAGGCCAGAGTAGGGACGGC,4.73,3.36,-0.0417,2.23,-0.0671,4.51,3.47,3.27,0.536,2.04
TCATATAAGTAAACAGGTGAAAGTCCGTAAGTTA,1.27,1.25,0.422,1.2,0.0139,1.55,1.32,2.57,4.41,3.57
ACTAGCAGGCCAAGGGTCACTAAAGATTAGTCCG,2.25,3.51,-0.00755,2.66,-0.174,4.34,8.06,7.21,6.64,7.61
TCTTGTAGCTCAAGCAGGTTAAGAAAGCCTGAGT,-0.423,-0.287,-0.662,0.0107,-0.909,0.461,-0.708,0.77,2.04,1.39
TCTTGTAAATCAAAGGTTAAGAAAGCCGAAGCCT,1.34,2.53,0.811,1.94,0.621,3.08,3.23,5.39,4.93,5.88
ATCTCGAGGTAAAGTTCAGTGAAAGATCGATAGA,1.3,1.92,1.04,1.29,0.424,2.4,2.53,3.53,1.91,3.69
GGAACGAGGGCAATTTGATAGCAGAGTTTGATGG,0.502,0.242,-0.405,0.427,-0.315,1,1.04,0.751,0.15,0.401
ACTACTAGTTGACTTAGGGCAACCGATACGACGC,0.249,0.17,0.195,0.0613,0.134,0.123,1.04,0.267,0.432,0.312
GCATACAGGTGAAACGCAGGTAACTCAGGGTGGC,-0.0721,0.132,-0.487,-0.143,-0.74,1.35,1.04,0.609,-0.12,0.232
GCTTGTAGATCAGGGTTAAGAAAGACTAAGCTAA,0.433,0.899,-0.568,0.723,-0.466,1.55,0.746,1.1,0.497,0.871
AGAACGAGGGCGATGAGTTGATAGCACGGGTGGC,-0.358,-0.46,-0.764,-0.815,-0.754,-0.167,0.665,-0.212,-0.297,-0.297
TAGCCTAGGTCATTGGGCCAATATAGTACGCATC,4.69,3.66,1.13,2.95,0.235,4.38,4.57,4.16,1.53,3.46
CTAACTAGGTCAAAGGTCAAAGTCGAGCCAACCA,8.53,7.32,5.19,7.21,2.96,7.74,14,11.2,13.1,13.2
ATACCAAGGTGCTCGTGAGGTCGTTGATACTAAC,0.689,0.535,0.19,0.834,-0.238,0.836,0.126,-0.218,-0.413,-0.131
TGTCAAAGTTCAACGGTAACGTAAGTATCCACAC,6.73,5.85,4.19,3.92,1.33,5.05,8.27,7.38,5.3,6.83
CCACGGAGGACAGAAGGTCAGAGCTGTCCGCTTT,1.39,1.72,-0.0316,1.33,-0.786,2.11,0.277,0.736,-0.771,0.384
ACGTACGGGTCAACGAGGTTATAGCACGCGTATA,7,4.84,0.327,4.27,0.00154,5.95,5.01,4.94,1.55,3.46
ATATCAAGGTGATCGTGAGGTCGTTGATACTAAC,1.97,1.33,0.367,1.31,0.595,1.82,0.923,0.763,0.0904,0.846
CGAACTAGGTCATTGACAGGACACTGAATAGTAA,4.3,3,0.64,2.25,0.377,4.54,7.31,6.14,3.7,5.66
CCGACTGGGGCATAAGTTTACCATAAGCCAGCCC,-0.352,-0.207,-0.448,-0.337,-0.91,0.222,1.66,2.44,0.241,1.74

Sequence,PBM binding z-score [1],PBM binding z-score [2],PBM binding z-score [3],PBM binding z-score [4],PBM binding z-score [5],PBM binding z-score [6],PBM binding z-score [7],PBM binding z-score [8],PBM binding z-score [9],PBM binding z-score [10]
TCTGCTAGGTCGACGATGGTCAGCTAATCTGCTA,-0.0207,0.0577,-1.03,-0.332,-1.02,0.202,-0.26,0.642,1.2,0.698
CCTAGCAGGCCAGGGTCACTCCAGCATTTCGCTT,1.55,1.25,-0.465,1.65,-0.731,2.73,0.332,1.25,-0.559,0.667
ATATCTAGGTAAGACTCAGTTCAGTGAAGAACGC,0.211,0.372,0.425,0.221,0.484,1.35,1.55,1.27,0.124,0.928
AGTCAAAGTTCACTAGGTGACGTAAGATTCAGCT,5.44,5.36,3.15,3.09,0.835,5.06,7.82,7.04,3.81,6.5
CGCCCAAGGTCAATGCTAGGTCAGTGAAAGCATT,6.51,5.61,2.46,4.24,0.667,4.93,4.07,4.33,1.03,3.08
AGGCAAAGTTCATCTAGGTAACGTAAGATATGCT,6.62,5.97,4.54,3.71,1.35,4.88,5.55,5.87,2.83,4.72
CAAACTAGGTCACCGGAAGGACAAAGTCCGCATG,4.67,3.57,0.547,2.71,0.36,5.63,9.49,7.51,6.09,7.18
TAGCCTAGGTCATTGGGCCACTATAGTACGCATC,4.39,3.9,1.1,3.05,0.679,3.99,4.65,4.12,1.41,3.18
CCTGGTAGGTCAATGGTCAGCTAAAGCAGCTCGC,3.32,2.64,0.425,1.98,0.463,3.77,6.52,6.4,4.37,6.53
ATAGCAAGGTGATCGTGAGGTCGTTGATACTAAC,1.34,0.986,0.104,0.673,-0.808,1.47,0.359,0.22,0.0107,-0.0753
CGTCCAAGGTCAGAGGGGTCAGTGAATGCCGAGT,6.36,4.81,1.33,4.54,0.592,5.12,4.33,4.71,1.43,3.39
TCTAGCAGCCCAGAGGGTCACTCAAGAGGTACGG,0.547,0.531,-0.652,1.01,-1.12,1.92,0.566,1.13,1.45,1.2
CAAACTAGGTCACCGGATGGTCAAAGTCCGCATG,4.23,3.25,0.505,2.57,0.435,5.4,8.96,7.39,5.71,7.25
CGAACTAGGTCAGAACAGAACAGTGAAGGATGAT,0.766,0.278,-0.166,0.401,-0.644,2.7,5.43,4.46,1.89,3.74
AGAACGAGGGCAATGAGTTGATAGTACGGGTGGC,0.224,0.29,-0.524,-0.18,-0.473,1.56,1.5,0.768,0.0705,0.415
ACAGAGAGGTGATGAAGGTAACTCAGGCTATCAT,0.1,-0.0398,-0.296,0.23,0.0774,0.952,0.708,0.305,0.188,0.328
GGAACGAGGGCAAAGTTGATAGCATCTGTCGACG,1.45,0.921,-0.231,1.07,-0.272,4.11,6.65,7.24,5.84,7.47
TCTGTTAGGTCAACGATGGTCAGCTAATCTGCTA,4.02,3.8,0.814,2.6,1.88,3.76,2.17,3.13,3.15,3.12
ACTCGGAGGACAAAGGTCAGAGTTACGCCAGTGA,4.06,4.17,1.93,3.55,0.422,5.03,7.06,6.77,5.57,7.32
CCTAGCAGGCCAATCTGTGTCACTCAAGGCTTGA,-0.0282,-0.198,-0.502,-0.335,-0.193,0.394,-0.0496,-0.118,-0.619,-0.304
GCGACTGGGGCAAAGCACGTTACCATAAGGTTGG,-0.454,-0.482,-0.763,-0.305,-0.971,0.875,1.7,2.21,0.24,1.62
CCGAGTAGTTTATGGGGCATTCAGGCAACGGTGA,0.0687,-0.0173,-0.197,0.53,-0.0668,0.806,0.147,0.448,-0.234,0.108
TTACCAAGGGGAAGGTCGTTGATCCCTCTGTAGA,0.907,0.734,-0.259,0.976,-0.862,1.38,0.79,2.13,0.461,1.52
GGAACGAGGGCATTCGAGTTGACAGCATGGCGAT,1.65,1.9,-0.394,-0.0362,-0.953,1.34,0.875,0.675,-0.547,-0.0204
